# Screens from PubChem BioAssay.
# MEP2-GFP yeast: modulators of TOR pathway MEP2-GFP in S. cerevisiae; actives 0.51% (n = 330,000); S. cerevisiae MEP2-GFP strain, flow cytometry GFP, 3 h; 100% = DMSO control level; AID 2016; GFP response vs DMSO, % at 10 µM;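 active = GFP response versus DMSO above a set limit, roughly screen mean plus 3 SD, cut at about 180% in these data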;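 note: median GFP fluorescence of the barcode-gated MEP2-GFP cells per well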
# LAP4-GFP MLPCN: yeast TOR pathway LAP4-GFP modulation. actives 0.34% (n = 320,000). S. cerevisiae LAP4-GFP multiplex, flow cytometry GFP, 3 h; median GFP as percent of DMSO wells. GFP response vs DMSO, % at 10 µM;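 active = GFP response vs DMSO above a set limit, about the screen mean plus 3 SD, cut at about 150% in these data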
# AGP1 TOR yeast: alters AGP1-GFP fluorescence in TOR pathway yeast screen; S. cerevisiae AGP1-GFP multiplex flow cytometry, 3 h; GFP as percent of DMSO wells; GFP response vs DMSO, % at 10 µM; actives 0.02% (n = 320,000);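 active = GFP response relative to DMSO above a set limit, near screen average plus 3 SD, cut at about 150% in these data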;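 note: median GFP channel fluorescence of the gated AGP1 strain per well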
# CIT2-GFP yeast: yeast TOR pathway CIT2-GFP modulation; AID 2029; GFP response vs DMSO, % at 10 µM; actives 0.065% (n = 320,000); S. cerevisiae CIT2-GFP strain, flow cytometry, 3 h; 100 means same as DMSO wells;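 active = GFP response relative to DMSO above a set limit, near the screen mean plus 3 SD, cut at about 150% in these data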;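 note: ratio of well median GFP fluorescence to mean of DMSO wells on the plate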
# RPL19A TOR yeast: modulators of TOR pathway RPL19A-GFP in S. cerevisiae | percent response vs DMSO, % at 10 µM | actives 0.3% (n = 330,000) | S. cerevisiae RPL19A-GFP strain, flow cytometry, 3 h; stronger effect = lower value | AID 2025;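 active = percent response vs DMSO below 50%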;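 note: median channel GFP fluorescence of the barcoded RPL19A-GFP strain; ratio of sample median GFP to plate DMSO average so 100% = DMSO; lower means less RPL19A-GFP as with rapamycin TOR inhibition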
# LAP4-GFP pick2: yeast LAP4-GFP modulation, second cherry pick. shares compounds with LAP4-GFP MLPCN. GFP response vs DMSO, % at 10 µM. S. cerevisiae LAP4-GFP strain, flow cytometry GFP, 3 h. actives 20% (n = 590);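 active = GFP signal as percent of the solvent control above about 150%, meaning raised reporter expression, limit read from the data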;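 note: ratio of well median GFP fluorescence to plate DMSO mean so 100% = DMSO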
# MEP2 cherry2: second confirmation of modulators of TOR reporter MEP2-GFP in yeast | actives 10% (n = 590) | AID 2622 | S. cerevisiae MEP2-GFP strain, flow cytometry GFP, 3 h | shares compounds with LAP4-GFP MLPCN | GFP response vs DMSO, % at 10 µM;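 active = GFP signal above 150% of the solvent control wells, that is a rise of more than half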;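 note: median channel GFP fluorescence of all gated yeast cells per well; ratio of median GFP to plate DMSO average so 100% = DMSO level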
# RPL19A-GFP pick2: yeast RPL19A-GFP TOR reporter modulation, second cherry pick; shares compounds with LAP4-GFP MLPCN; S. cerevisiae RPL19A-GFP strain, flow cytometry GFP, 3 h; stronger effect = lower value; 100% means same as DMSO wells; GFP response vs DMSO, % at 10 µM; actives 3% (n = 590); AID 2623;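 active = under 65% GFP response relative to DMSO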;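 note: median GFP channel fluorescence per well over the all cells gate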
# CIT2-GFP pick2: yeast CIT2-GFP TOR reporter modulation, second cherry pick; shares compounds with LAP4-GFP MLPCN; S. cerevisiae CIT2-GFP strain, flow cytometry GFP, 3 h; DMSO control wells read 100%; GFP response vs DMSO, % at 10 µM; actives 8% (n = 590);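 active = GFP response vs DMSO above about 150%, limit read from the data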;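 note: median green fluorescence per well over all gated yeast cells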
# AGP1 GFP CP2: yeast AGP1-GFP TOR reporter modulation, second cherry pick. shares compounds with LAP4-GFP MLPCN. S. cerevisiae AGP1-GFP strain, flow cytometry GFP, 3 h. percent response vs DMSO, % at 10 µM. 590 tested, under 10 active. AID 2643;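 active = over 150 percent of DMSO response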;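 note: median GFP channel fluorescence over all cells without mother daughter split; sample median GFP divided by mean DMSO control so 100% equals DMSO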
# s288c autofluor: yeast s288c autofluorescence artifact, counter-screen. fluorescence change (kMESF span) at 33 µM. S. cerevisiae s288c, 520 nm autofluorescence, flow cytometry, 3 h; stronger effect = higher value; zero means same as solvent-only cells. 610 tested, under 10 active. shares compounds with LAP4-GFP MLPCN. AID 2757;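 active = fluorescence span over the dose series, or activity score, above about 33, limit read from the data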
# s288c autofl DR: counter-screen for autofluorescence of TOR hits in yeast s288c | S. cerevisiae s288c parental, compound autofluorescence, flow cytometry, 3 h | fluorescence change (span) at 33 µM | shares compounds with LAP4-GFP MLPCN | 110 tested, under 10 active | AID 488829;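 active = fluorescence change span, or the activity score built from it, above 25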
# TORC1 bypass: wildtype yeast growth loss with TORC1 bypass cells unaffected; shares compounds with LAP4-GFP MLPCN; S. cerevisiae BY4741 spot growth rating, 48-72 h; stronger effect = lower value; growth rating (0-3) at 30 µM; 120 tested, under 10 active;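 active = growth rating at most 1 for wild type yeast while the TORC1 bypass strain still grows fully, rated 3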
# The depositor's hits bear a star; . = no result given; + = active, no number; ! = a repeat was not active. Only some compounds are listed: those with a hit (about 0.92% of all), similar ones and a draw of the others.
SMILES,MEP2-GFP yeast,LAP4-GFP MLPCN,AGP1 TOR yeast,CIT2-GFP yeast,RPL19A TOR yeast,LAP4-GFP pick2,MEP2 cherry2,RPL19A-GFP pick2,CIT2-GFP pick2,AGP1 GFP CP2,s288c autofluor,others
COc1cc(N2C(=O)C=CC2=O)c(OC)cc1Cl,95.5,259.8*,68.2,59.8,72.9,.,.,.,.,.,1.82,
Cc1cc(C)nc(SCC(=O)NCC2COc3ccccc3O2)n1 (configuration not stated),102.2,102.0,103.8,94.4,102.0,.,.,.,.,.,.,
COc1ccc(Cl)cc1C(Nc1cccnc1)c1ccc2cccnc2c1O (configuration not stated),99.3,191.7*,106.4,89.9,85.1,.,.,.,.,.,1,
O=C1C=C(c2ccc3ncccc3c2)C[C@@H](c2ccc(Cl)cc2)C1,94.1,150.6*,89.2,77.4,93.5,111.2,97.8,93.1,84.8,96.6,.,
Clc1ccc(N=c2ssnc2Cl)cc1,87.5,155.8*,80.7,83.3,86.2,.,.,.,.,.,1.84,s288c autofl DR=0.52;TORC1 bypass=3
CCNC(=S)NNC(=O)Cn1c(=O)c2c(ncn2CCOC)n(Cc2ccccc2)c1=O,220.9*,179.1*,97.2,81.4,85.5,99.0,108.2,100.9,101.8,100.5,.,
O=C(/C=C/c1ccc(Cl)cc1)c1cccnc1,93.8,87.8,40.1,55.3,57.7,111.2,108.3,100.4,111.2,94.0,.,
O=C(/C=C/c1ccccc1Cl)c1ccccc(=O)c1O,160.0,145.7,33.0,94.8,63.1,162.3*,221.8*,76.4,144.6,77.4,15.8,
Cc1ccc(OCC(=O)Nc2ccc(NC(=O)c3ccco3)cc2)c(C)c1,117.0,95.3,107.4,94.4,108.2,.,.,.,.,.,.,
Cc1c(OCc2ccccc2)c(=O)ccn1Cc1ccc(Cl)cc1,100.3,101.8,97.8,104.1,99.6,.,.,.,.,.,.,
COc1ccc(S(=O)(=O)Nc2cc(Cl)ccc2OC)cc1,99.1,103.6,96.5,98.3,94.0,.,.,.,.,.,.,
O=C1N(c2ccccc2C(F)(F)F)OC1(Cc1ccccc1)c1ccccc1 (configuration not stated),98.5,93.8,96.5,100.8,95.7,111.5,106.5,109.3,112.0,102.8,0,
CCN(CC(=O)Nc1c(F)cccc1F)C(=O)COc1cccc2c1OC(C)(C)C2,82.8,185.0*,107.8,77.5,83.1,96.2,98.2,100.0,106.3,102.2,.,
COCCNc1nc(C)cc(-c2cc(C(=O)NCc3ccccc3)on2)n1,355.8*,229.5*,119.7,117.6,70.4,101.0,101.5,99.0,100.7,98.4,.,
Cc1ccc(-c2ccc(C(=O)Nc3cccc(F)c3)o2)c2ccccc12,93.0,170.7*,79.7,80.2,99.3,104.2,115.3,99.1,100.1,98.6,.,
CC1=C(C(=O)N2CCCC(N3CCN(c4cccc(Cl)c4)CC3)C2)OCCO1 (configuration not stated),109.8,81.2,103.8,116.9,108.4,.,.,.,.,.,.,
c1ccc(-c2cccc(-c3ccccn3)n2)nc1,111.6,318.6*,78.2,128.3,89.1,.,.,.,.,.,0.61,s288c autofl DR=0;TORC1 bypass=3
COCCNc1nc(C)cc(-c2cc(C(=O)Nc3ccccc3)on2)n1,90.0,102.6,89.1,92.6,97.5,101.9,103.2,100.2,107.4,97.7,.,
O=C(N/N=C/c1coc2ccccc2c1=O)c1cn(-c2ccccc2)nc1-c1ccc(F)cc1,109.9,97.6,103.0,106.5,99.8,.,.,.,.,.,.,
Cc1cc(C)cc(N(CC(=O)NC2CCC(C)CC2)S(=O)(=O)c2c(C)[nH]c(=O)[nH]c2=O)c1 (configuration not stated),96.2,97.5,101.8,95.3,102.5,.,.,.,.,.,.,
CC(C)(C)n1nc(-c2ccc(F)cc2)c2c(N)ncnc21,104.5,177.7*,92.2,51.2,47.7*,137.3,136.2,47.5*,61.2,86.3,-0.4,s288c autofl DR=0.29;TORC1 bypass=3
Cc1ccc(N2C(=O)CC(Sc3ncn[nH]3)C2=O)cc1C (configuration not stated),90.1,150.8*,94.9,91.1,98.2,.,.,.,.,.,-0.1,
Cc1ccc(-c2nc(CS(=O)CC(=O)NCc3ccc4c(c3)OCO4)c(C)o2)cc1 (configuration not stated),104.0,101.4,99.8,102.8,99.3,.,.,.,.,.,.,
O=C1ON=C(c2ccccc2)/C1=C/c1ccc(O)c(O)c1,97.4,136.4,91.0,110.8,90.2,.,.,.,.,.,.,
Cc1cc(C)nc(Nc2n[nH]c(COc3ccc4ccccc4c3)n2)n1,104.1,104.9,100.7,93.4,96.0,.,.,.,.,.,.,
SMILES,MEP2-GFP yeast,LAP4-GFP MLPCN,AGP1 TOR yeast,CIT2-GFP yeast,RPL19A TOR yeast,LAP4-GFP pick2,MEP2 cherry2,RPL19A-GFP pick2,CIT2-GFP pick2,AGP1 GFP CP2,s288c autofluor,others
O=C(OCC(=O)N1CCN(C(=O)c2ccco2)CC1)c1cc(-c2ccc(F)cc2)nc2ccccc12,104.0,186.8*,129.0,105.1,71.5,148.1,201.3*,71.9,133.4,120.0,-0.1,s288c autofl DR=0.29;TORC1 bypass=3
COc1ccccc1OCCCc1c(C)n[nH]c1C,118.7,190.5*,58.4,99.9,116.9,.,.,.,.,.,2.02,
O=C(OCC(=O)N1CCN(C(=O)c2ccco2)CC1)c1cc(-c2cccc(Br)c2)nc2ccccc12,124.7,162.2*,125.9,121.2,66.1,.,.,.,.,.,0.1,s288c autofl DR=0.08;TORC1 bypass=3
CNc1nc(N)cc(Nc2ccccc2F)n1,.,.,.,.,.,.,.,.,.,.,.,TORC1 bypass=3
CCCc1cc(N2CCOCC2)n2nc(C)c(-c3ccccc3)c2n1,109.0,99.1,94.1,98.8,102.8,.,.,.,.,.,.,
C=CCOc1ccccc1C(=O)/C=C1/C(=O)Nc2ccccc21,91.1,131.8,90.7,84.0,101.3,.,.,.,.,.,-0.4,
CSc1nc(-c2ccc(C)cc2)nc(N)c1C#N,95.3,93.4,92.5,83.1,93.8,.,.,.,.,.,.,
Cc1oc(-c2ccccc2F)nc1CN1CCC(C(=O)NC2CCCc3ccccc32)CC1 (configuration not stated),93.9,94.6,94.6,92.2,93.7,.,.,.,.,.,.,
